# Laboratory results: publication PMC6602471
# Target: RUNX1 (Homo sapiens, UniProt Q01196 1-453)
# Experiment: custom PBM; custom protein-binding microarray; buffer, salt, pH and temperature not stated; high values mean tight binding
# Settings: dsDNA, one strand shown
# Chain of RUNX1 (Q01196 whole entry): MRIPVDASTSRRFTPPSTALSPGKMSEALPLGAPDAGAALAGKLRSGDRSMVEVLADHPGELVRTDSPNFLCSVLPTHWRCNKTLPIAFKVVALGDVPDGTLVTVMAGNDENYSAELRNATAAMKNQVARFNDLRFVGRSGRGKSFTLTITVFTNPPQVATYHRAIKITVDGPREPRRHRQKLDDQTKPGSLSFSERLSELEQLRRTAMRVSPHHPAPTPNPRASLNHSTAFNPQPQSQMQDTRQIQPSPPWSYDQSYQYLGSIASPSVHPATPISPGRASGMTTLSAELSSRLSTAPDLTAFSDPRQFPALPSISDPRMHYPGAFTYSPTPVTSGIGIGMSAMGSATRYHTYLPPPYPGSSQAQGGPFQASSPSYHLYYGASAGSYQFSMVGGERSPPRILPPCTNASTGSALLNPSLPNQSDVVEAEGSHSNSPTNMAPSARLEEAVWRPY
row,Sequence,binding signal
1,GCATACGGCTGCCGTCAGCCACATACGCACACATACACATACACACATACACATACGCAC,11 log fluorescence intensity
2,GCATACGGCTGACGTCAGCAACATACGCACACATACACATACACACATACACATACGCAC,10.9 log fluorescence intensity
3,GCGCACATTTTCCGTAAATCATACACGCACACATACACATACACACATACACATACGCAC,11.1 log fluorescence intensity
4,CGCGCACTCTGTGGTTGTGCACATACGCACACATACACATACACACATACACATACGCAC,11.3 log fluorescence intensity
5,GCGCACATTTCCCGTCAATCATACACGCACACATACACATACACACATACACATACGCAC,11 log fluorescence intensity
6,GCATACGGCTGACGTCATCCACATACGCACACATACACATACACACATACACATACGCAC,10.9 log fluorescence intensity
7,CGCGCACTCTGTGGTTCCGCACATACGCACACATACACATACACACATACACATACGCAC,11.4 log fluorescence intensity
8,GCGCACATTTCCCGTACATCATACACGCACACATACACATACACACATACACATACGCAC,11 log fluorescence intensity
9,GCGCACATTTGCCGTAAATCATACACGCACACATACACATACACACATACACATACGCAC,10.9 log fluorescence intensity
10,CGCGCGCTCTGTGGTTGCGCACATACGCACACATACACATACACACATACACATACGCAC,11.2 log fluorescence intensity
11,CGCGCACTCTGTGGCTGCGCACATACGCACACATACACATACACACATACACATACGCAC,10.9 log fluorescence intensity
12,GCATACGGCTGACGTCGGCCACATACGCACACATACACATACACACATACACATACGCAC,11 log fluorescence intensity
13,CGCGCACTGTGTGGTTGCGCACATACGCACACATACACATACACACATACACATACGCAC,11 log fluorescence intensity
14,CGCGCACTCTGTGGTTGAGCACATACGCACACATACACATACACACATACACATACGCAC,11.5 log fluorescence intensity
